Measured values: article PMC7826789 (International Journal of Molecular Sciences, 2021)

Columns and labels:
Conditions in all cases: Compound Concentration (nM):1000
CDK3 = tested on: CDK3
CDK4-cyclinD1 = tested on: CDK4-cyclinD1
CDK4-cyclinD3 = tested on: CDK4-cyclinD3
CDK4 = tested on: CDK4
CDK5 = tested on: CDK5
CDK7 = tested on: CDK7
CDK8 = tested on: CDK8
CDK9 = tested on: CDK9
CDKL1 = tested on: CDKL1
CDKL2 = tested on: CDKL2
CDKL3 = tested on: CDKL3
CDKL5 = tested on: CDKL5
CHEK1 = tested on: CHEK1
CHEK2 = tested on: CHEK2
CIT = tested on: CIT
CLK1 = tested on: CLK1
CLK2 = tested on: CLK2
CLK3 = tested on: CLK3
CLK4 = tested on: CLK4
CSF1R-autoinhibited = tested on: CSF1R-autoinhibited
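Further: KINOMEscan scanMAX binding as percent activity remaining versus control; lower means stronger binding.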

SMILES	Percent Control (CDK3) [%]	Percent Control (CDK4-cyclinD1) [%]	Percent Control (CDK4-cyclinD3) [%]	Percent Control (CDK4) [%]	Percent Control (CDK5) [%]	Percent Control (CDK7) [%]	Percent Control (CDK8) [%]	Percent Control (CDK9) [%]	Percent Control (CDKL1) [%]	Percent Control (CDKL2) [%]	Percent Control (CDKL3) [%]	Percent Control (CDKL5) [%]	Percent Control (CHEK1) [%]	Percent Control (CHEK2) [%]	Percent Control (CIT) [%]	Percent Control (CLK1) [%]	Percent Control (CLK2) [%]	Percent Control (CLK3) [%]	Percent Control (CLK4) [%]	Percent Control (CSF1R-autoinhibited) [%]
O=C(Nc1n[nH]c2nc(-c3ccc(O)cc3)c(Br)cc12)C1CC1 [SB-725317]	16	2.5	4.4	100	100	19	100	95	98	60	100	37	100	100	51	100	95	100	100	96
COc1ccc2c(-c3ccnc(Nc4cccc(OC(F)(F)F)c4)n3)cnn2n1 [GW810372X]	100	90	74	83	100	61	90	97	77	18	0	14	100	100	97	1.3	2.8	32	2.4	86
Nc1ncnc2occ(-c3ccc(NC(=O)Nc4cc(C(F)(F)F)ccc4F)cc3)c12 [GW770249X]	39	96	100	100	63	4.4	0	70	93	31	13	100	100	96	44	41	100	100	57	25
COc1cc(N2CCN(C(C)C)CC2)ccc1Nc1nc(Nc2ccc(F)cc2C(=O)NC[C@@H](O)CO)c2cc[nH]c2n1 [GSK1392956A]	100	85	100	89	100	93	100	100	100	100	100	43	94	0.2	80	1.6	2.6	77	7.5	100
Cl.O=S1CCN(Cc2ccc(-c3ccc4ncnc(Nc5ccc(OCc6ccccc6)c(F)c5)c4c3)o2)CC1 [GW576924A]	100	100	100	100	100	100	86	100	100	100	100	60	100	99	100	100	100	100	100	100
Cl.O=C(Nc1ccc(Oc2ccc3[nH]c(NC(=O)c4ccccc4)nc3c2)cc1)Nc1cc(C(F)(F)F)ccc1F [GW709042A]	100	92	100	84	100	32	54	81	92	69	96	100	96	100	0	44	100	100	79	79
COc1cc(C=NNc2ncnc3c2cnn3-c2ccccc2)ccc1O [GW513184X]	97	89	81	100	64	4	100	100	80	22	100	100	100	97	96	48	83	82	60	100
COc1cc2ncnc(Nc3ccc4c(cnn4Cc4ccccc4)c3)c2cc1OC.Cl [GW282449A]	100	100	100	100	100	100	100	100	100	95	100	55	100	0	100	100	100	100	100	100
Cl.O=C(O[C@H]1CN[C@H](C#Cc2cc3ncnc(Nc4ccc5c(cnn5Cc5ccccc5)c4)c3s2)C1)N1CCOCC1 [GSK200398A]	100	68	100	100	100	78	84	87	88	92	100	40	100	24	77	83	100	90	100	87
COc1ccccc1-c1cc(/C=C2\C(=O)Nc3ncc(Br)cc32)cc(Br)c1O [GW442130X]	100	88	95	100	99	89	71	97	100	96	93	88	100	79	89	100	67	84	85	100
CCn1c(-c2nonc2N)nc2c(C#CC(C)(C)O)nc(OCCNC)cc21.Cl [GSK949675]	100	100	92	100	85	88	100	100	90	100	100	100	100	86	44	100	87	100	90	100
COC(=O)Nc1nc2ccc(Oc3ccc(NC(=O)Nc4cc(C(F)(F)F)ccc4F)cc3)cc2s1.Cl [GW693917A]	100	96	90	100	100	9.3	20	86	73	0	15	38	95	76	1.8	42	100	82	100	86
Cl.c1ccc(Cc2nc3ccc(Nc4ncnc5ccccc45)cc3[nH]2)cc1 [GR269666A]	100	93	100	93	100	100	88	100	100	100	100	59	100	94	100	91	93	100	100	100
COc1cc(/C=N/Nc2ncnc3[nH]ncc23)ccc1O [GW578748X]	100	79	100	92	84	70	83	100	52	100	97	100	7	51	83	19	29	85	50	56
CC1=C(C(=O)Nc2ccc3[nH]ncc3c2)C(c2ccc3ccccc3c2)CC(=O)N1 (stereo not shown) [GSK270822A]	99	63	94	94	100	88	71	100	91	93	72	100	92	100	99	95	80	91	70	54
C/C(Nc1ccc(S(N)(=O)=O)cc1)=C1/C(=O)Nc2ccccc21 [GW335962X]	100	29	64	100	100	74	78	100	85	82	94	100	93	51	86	98	78	98	100	40
COc1cccc(-c2c[nH]c3c(N/N=C/c4ccncc4)ncnc23)c1 [GW814408X]	67	26	25	100	82	2.2	100	65	15	26	8	4.2	100	86	54	30	44	80	30	74
O=C1Nc2ccc(C(=O)c3ccco3)cc2C1=Cc1cc(Cl)c(O)c(Cl)c1 [GW406108X]	100	78	94	94	89	76	80	100	88	100	100	100	100	42	89	3.3	0.1	6.2	12	61
COc1ccc2[nH]c3c4[nH]c5ccc(OC)cc5c4c4c(c3c2c1)C(=O)NC4=O [GW296115X]	100	82	74	100	75	56	87	58	75	92	91	94	12	1.7	35	80	56	79	57	59
NS(=O)(=O)c1ccc(N/N=C2\C(=O)Nc3ccc(-c4cnco4)cc32)cc1 [GW276655]	47	29	31	94	81	32	100	93	39	49	37	16	100	93	79	36	24	100	37	88
